# Measurements as given in PubChem BioAssay.
# A number with no mark means an inactive call. For part of these data: Measured potencies and affinities stand elsewhere. Active and inactive are the calls of the source. Unless noted, no rule for the calls is given here.
# Experiments:
# [1] = antimalarial activity against Dd2 strain (AID 2302;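 active = growth inhibition above 50% at the single 2 µM test dose, taken to imply half-maximal potency below 2 µM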;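 also: 0% = DMSO untreated growth and 100% = chloroquine plus artemisinin killed control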); settings: P. falciparum Dd2 in RBCs, LDH growth readout, 72 h; at 2 µM; active compounds read high
# [2] = human hepatoma cell viability loss – ATP luminescence, cytotoxicity control for P. falciparum antimalarial project, primary screen (AID 2303;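 active = inhibition above 50%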;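 also: 0% = DMSO wells and 100% = digitonin-killed cells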); settings: HepG2 viability, 24-48 h, at 10 µM, active compounds read high
# [3] = target: L-lactate dehydrogenase (Plasmodium falciparum (isolate CDC / Honduras)) (UniProt Q27743); assay: PfLDH activity inhibition – cell lysate, 3D7 strain, counter-screen for P. falciparum growth inhibition project (AID 2304);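 also: 0% = vehicle and 100% = reference inhibitor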; settings: P. falciparum 3D7 crude extract, LDH APAD/NBT absorbance; at 2 µM; active compounds read high
# [4] = inhibition of 3D7 malaria parasite growth – strain 3D7 (AID 2306);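 also: 0% = DMSO wells and 100% = chloroquine plus artemisinin control wells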; settings: P. falciparum 3D7 erythrocytic growth, LDH absorbance, 72 h; at 2 µM; active compounds read high
# [5] = target: Calcium-dependent protein kinase 1 (Plasmodium falciparum (isolate 3D7)) (UniProt P62344); assay: PfCDPK1 kinase inhibitors, biochemical, TCAMS library (AID 1159585; cut-off not given, nearly all actives have IC50 up to about 0.98 µM;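 also: inhibitors leave more ATP so luminescence rises with inhibition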); settings: recombinant PfCDPK1, Kinase-Glo ATP depletion luminescence
# [6] = target: Plasmodium falciparum protein kinase 6 (PK6, PF3D7_1337100) (UniProt Q8IDW1); assay: PfPK6 kinase inhibitors, biochemical, TCAMS library (AID 1159586); settings: recombinant PfPK6, Kinase-Glo ATP depletion luminescence
# [7] = target: Protein kinase 7 (PK7), Plasmodium falciparum 3D7 (PF3D7_0213400) (UniProt Q7YTF7); assay: inhibition of Plasmodium PK7 catalytic activity – biochemical, TCAMS antimalarial set, Kinase-Glo luminescence (AID 1159587); settings: recombinant PfPK7, Kinase-Glo ATP depletion luminescence
# [8] = target: Calcium-dependent protein kinase 4 (Plasmodium falciparum (isolate 3D7)) (UniProt Q8IBS5); assay: PfCDPK4 kinase inhibitors, biochemical, TCAMS library (AID 1159588; cut-off not given, nearly all actives have IC50 up to about 0.91 µM); settings: recombinant PfCDPK4, Kinase-Glo ATP depletion luminescence
# Chain of Calcium-dependent protein kinase 4 (Plasmodium falciparum (isolate 3D7)) (Q8IBS5 whole entry, looked up): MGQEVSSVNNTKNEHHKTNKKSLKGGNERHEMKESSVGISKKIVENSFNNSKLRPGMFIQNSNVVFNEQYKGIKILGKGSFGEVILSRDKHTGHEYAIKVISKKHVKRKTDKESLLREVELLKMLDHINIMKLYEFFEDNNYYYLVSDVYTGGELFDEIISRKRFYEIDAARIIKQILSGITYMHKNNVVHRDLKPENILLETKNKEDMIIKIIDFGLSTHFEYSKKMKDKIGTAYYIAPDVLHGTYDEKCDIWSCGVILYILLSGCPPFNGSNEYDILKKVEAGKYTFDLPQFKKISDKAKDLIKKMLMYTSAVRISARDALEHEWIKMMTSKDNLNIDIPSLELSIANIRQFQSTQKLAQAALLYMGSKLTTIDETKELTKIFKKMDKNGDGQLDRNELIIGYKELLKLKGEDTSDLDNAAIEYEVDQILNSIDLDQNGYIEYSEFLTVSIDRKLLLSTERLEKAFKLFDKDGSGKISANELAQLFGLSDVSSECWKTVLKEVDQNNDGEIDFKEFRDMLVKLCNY
# Chain of Calcium-dependent protein kinase 1 (Plasmodium falciparum (isolate 3D7)) (P62344 whole entry, looked up): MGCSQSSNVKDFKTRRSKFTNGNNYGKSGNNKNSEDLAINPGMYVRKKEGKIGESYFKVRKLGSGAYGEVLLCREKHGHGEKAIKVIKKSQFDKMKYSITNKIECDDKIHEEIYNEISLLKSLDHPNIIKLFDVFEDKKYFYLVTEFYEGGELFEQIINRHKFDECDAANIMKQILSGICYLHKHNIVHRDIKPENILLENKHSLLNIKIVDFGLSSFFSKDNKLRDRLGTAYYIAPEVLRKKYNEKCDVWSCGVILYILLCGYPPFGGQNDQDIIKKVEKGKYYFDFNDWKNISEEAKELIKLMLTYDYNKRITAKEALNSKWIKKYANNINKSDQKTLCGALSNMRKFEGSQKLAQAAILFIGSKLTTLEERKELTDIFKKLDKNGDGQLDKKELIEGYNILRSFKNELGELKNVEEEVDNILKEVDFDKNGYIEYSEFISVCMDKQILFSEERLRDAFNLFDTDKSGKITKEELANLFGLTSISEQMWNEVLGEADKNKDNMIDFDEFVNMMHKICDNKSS
# Chain of Plasmodium falciparum protein kinase 6 (PK6, PF3D7_1337100) (Q8IDW1 1-305): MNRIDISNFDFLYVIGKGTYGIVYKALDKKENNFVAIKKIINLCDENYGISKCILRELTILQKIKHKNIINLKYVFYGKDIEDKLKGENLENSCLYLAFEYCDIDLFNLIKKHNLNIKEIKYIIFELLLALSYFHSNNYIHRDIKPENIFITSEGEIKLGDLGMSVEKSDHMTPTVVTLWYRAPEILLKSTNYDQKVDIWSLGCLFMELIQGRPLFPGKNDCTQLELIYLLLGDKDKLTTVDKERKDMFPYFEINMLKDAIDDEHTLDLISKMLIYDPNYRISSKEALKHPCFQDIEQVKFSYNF
# Chain of L-lactate dehydrogenase (Plasmodium falciparum (isolate CDC / Honduras)) (Q27743 whole entry, looked up): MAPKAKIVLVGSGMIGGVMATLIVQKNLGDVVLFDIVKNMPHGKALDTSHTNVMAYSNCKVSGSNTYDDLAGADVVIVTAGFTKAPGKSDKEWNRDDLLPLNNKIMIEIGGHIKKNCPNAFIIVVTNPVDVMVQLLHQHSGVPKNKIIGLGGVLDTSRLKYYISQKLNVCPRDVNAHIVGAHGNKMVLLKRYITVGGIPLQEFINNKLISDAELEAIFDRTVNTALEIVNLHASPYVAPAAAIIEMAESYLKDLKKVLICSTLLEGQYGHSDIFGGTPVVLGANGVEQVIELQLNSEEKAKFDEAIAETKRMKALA
# Chain of Protein kinase 7 (PK7), Plasmodium falciparum 3D7 (PF3D7_0213400) (Q7YTF7 1-343): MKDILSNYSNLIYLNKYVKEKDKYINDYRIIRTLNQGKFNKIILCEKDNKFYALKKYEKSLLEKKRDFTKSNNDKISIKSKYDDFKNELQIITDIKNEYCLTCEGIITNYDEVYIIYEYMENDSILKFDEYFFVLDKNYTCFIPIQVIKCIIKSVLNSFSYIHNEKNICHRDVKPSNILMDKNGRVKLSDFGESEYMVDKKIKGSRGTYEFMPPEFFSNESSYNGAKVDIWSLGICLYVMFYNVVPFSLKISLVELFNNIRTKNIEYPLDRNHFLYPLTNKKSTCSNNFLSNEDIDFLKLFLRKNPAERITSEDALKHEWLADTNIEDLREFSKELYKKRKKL
Compound,growth inhibition [1],inhibition [2],inhibition [3],growth inhibition [4],outcome [5],outcome [6],outcome [7],outcome [8]
CO/C(=C\C=C\c1cc2cc(Cl)c(Cl)cc2[nH]1)C(=O)NCCCN1CCN(c2cccc(OC)c2)CC1,93% (active),61% (active),0%,100% (active),inactive,inactive,inactive,inactive
CC(Cc1ccc(NC(=O)c2ccc(CC(C)NCc3ccc(Cl)cc3)cc2)cc1)NCCc1cccc(Cl)c1 (configuration not stated),75% (active),95% (active),-5%,101% (active),inactive,inactive,inactive,inactive
Cc1cc(Cl)ccc1N(Cc1ccccc1)c1ccnc(Cl)n1,98% (active),16%,2%,97% (active),inactive,inactive,inactive,inactive
C[C@H](Cc1ccc(C(=O)OC(c2ccccc2)c2ccccc2)cc1)NC[C@H](O)c1ccccc1,98% (active),83% (active),-3%,100% (active),inactive,inactive,inactive,inactive
Cc1cc2cc(/C=C/C(=O)NC3CCC(CCN4CCc5ccc(C#N)cc5CC4)CC3)ccc2[nH]1 (configuration not stated),49%,6%,-1%,85% (active),inactive,inactive,inactive,inactive
CCCCCCCCn1c2c(c(=N)c3c1CCC3)CCC2,93% (active),47%,-5%,99% (active),inactive,inactive,inactive,inactive
COc1ccc(OC)c2c1CCN(CCN1CCC(C(=O)Nc3ccc(C(=O)Nc4ccc(Cl)cc4)cc3)CC1)C2,100% (active),25%,-2%,100% (active),inactive,inactive,inactive,inactive
CC(C)c1cccc(OCC2CCN(c3ncc(C(=O)NC4CC4)cc3Cl)CC2)c1,95% (active),9%,-1%,94% (active),inactive,inactive,inactive,inactive
Fc1ccc2nc(-c3cccc(-c4ccc(CN5CCN(c6ccncc6)CC5)cc4)c3)[nH]c2c1,67% (active),39%,0%,100% (active),inactive,inactive,inactive,inactive
CNC(=O)c1ccccc1Nc1cc(Nc2cc(OC)ccn2)ncc1Cl,100% (active),69% (active),5%,100% (active),inactive,inactive,inactive,inactive
CC(Sc1nc(-c2ccccc2)c(-c2ccccc2)o1)C(=O)NC1CC1 (configuration not stated),91% (active),13%,-2%,94% (active),inactive,inactive,inactive,inactive
NC1CCCN(Cc2ccc(-c3cccc(-c4nc5ccc(F)cc5[nH]4)c3)cc2)C1 (configuration not stated),75% (active),54% (active),1%,100% (active),inactive,inactive,inactive,inactive
CN(Cc1ccc(C#N)cc1)C1CCN(c2cc(NC(=O)c3cccc(F)c3)ccn2)CC1,-9%,9%,-2%,83% (active),inactive,inactive,inactive,inactive
CC(C)(C)c1ccc(CN2CCC(CNC(=O)c3cc(-c4cccc(F)c4)cs3)C2)cc1 (configuration not stated),55% (active),32%,3%,100% (active),inactive,inactive,inactive,inactive
CN(C)CCNC(=O)c1cc2c(-c3ccc(Cl)cc3)nn(C)c2s1,81% (active),18%,-1%,98% (active),inactive,inactive,inactive,inactive
CC(C)C[C@H](NC(=O)c1ccc(OCCN2CCOCC2)cc1)C(=O)N[C@H](/C=N/N1CCN(C)C1=O)CCc1ccccc1,65% (active),3%,3%,90% (active),inactive,inactive,inactive,inactive
Cc1cccc2[nH]c(-c3cccc(-c4cccc(CNCC5CCCO5)c4)c3)nc12 (configuration not stated),99% (active),26%,-3%,101% (active),inactive,inactive,inactive,inactive
O=C(NCc1ccccc1F)c1ccc(N2CCC(NCc3cccc(-n4cccn4)c3)CC2)cc1,3%,9%,4%,89% (active),inactive,inactive,inactive,inactive
CCN(CC)CCCNC(=O)/C(=C/C=C/c1cc2cc(Cl)c(Cl)cc2[nH]1)OC,21%,38%,-2%,84% (active),inactive,inactive,inactive,inactive
CN(C)Cc1ccc2nc(-c3cccc(Cc4cc(Cl)ccc4OCc4ccc(Cl)cc4F)n3)[nH]c2c1,26%,43%,1%,93% (active),inactive,inactive,inactive,inactive

Compound,growth inhibition [1],inhibition [2],inhibition [3],growth inhibition [4],outcome [5],outcome [6],outcome [7],outcome [8]
Cc1nnsc1C(=O)Nc1ccc(-c2cccc(-c3nc4ccc(F)cc4[nH]3)c2)cc1,27%,44%,2%,96% (active),inactive,inactive,inactive,inactive
COc1ccc(NC(=O)c2ccc(-c3nc(-c4ccc(Cl)cc4)cs3)cc2)cc1N1CCN(C)CC1,34%,30%,0%,91% (active),inactive,inactive,inactive,inactive
CCNc1cc(C(=O)N[C@@H](Cc2ccccc2)[C@H](O)CNC2CCC(C)(C)CC2)cc(N2CCCCS2(=O)=O)c1,71% (active),1%,3%,98% (active),inactive,inactive,inactive,inactive
Cn1nc(-c2cccc(CN[C@@H]3CCc4ccc(O)cc43)c2)c2cnc(NCCCN3CCCC3)nc21,-2%,9%,-3%,101% (active),inactive,inactive,inactive,inactive
CN1CCC(N2CCN(Cc3cccc(-c4cccc(-c5nc6ccccc6[nH]5)c4)c3)CC2)CC1,100% (active),19%,-1%,100% (active),inactive,inactive,inactive,inactive
CCCCn1c(N)c(N(Cc2ccco2)C(=O)C=Cc2cc(OC)c3c(c2)OCCO3)c(=O)[nH]c1=O,94% (active),4%,2%,85% (active),inactive,inactive,inactive,inactive
CN1CCCN(c2ccnc3cc4c(cc23)N(C(=O)c2ccc(Cl)c(Cl)c2)CC4)CC1,73% (active),20%,2%,101% (active),inactive,inactive,inactive,inactive
CC[C@H](C)CNC(=O)c1cncc(-c2cccc(CN3CCC(N4CCCC4)CC3)c2)c1,5%,-1%,6%,97% (active),inactive,inactive,inactive,inactive
O=C(NC1CCC(N2CCN(c3cccc(C(F)(F)F)c3)CC2)CC1)c1cc2ccccc2[nH]1 (configuration not stated),22%,23%,0%,99% (active),inactive,inactive,inactive,inactive
Cc1ccc(NC(=O)c2ccc3ncccc3c2)cc1OC1CCN(CCC(C)C)CC1,48%,2%,-4%,94% (active),inactive,inactive,inactive,inactive
O=[N+]([O-])c1cccc(-c2nc(-c3ccc(Br)cc3)[nH]c2-c2ccc(Br)cc2)c1,44%,6%,2%,99% (active),inactive,inactive,inactive,inactive
CCOc1c(Cl)cc(Cl)cc1CNCCCNc1nc2ccccc2[nH]1,1%,18%,-7%,94% (active),inactive,inactive,inactive,inactive
CN(CC(=O)Nc1cc(C(F)(F)F)ccc1-n1cncn1)Cc1ccc2ccccc2c1,99% (active),18%,3%,98% (active),inactive,inactive,inactive,inactive
COc1cc(Cc2cnc(N)nc2N)cc(OC)c1OCCCCCN1C(=O)c2ccccc2C1=O,4%,5%,3%,97% (active),inactive,inactive,inactive,inactive
O=C(NC1CCN(Cc2ccc3c(c2)OCCO3)CC1)c1ccc(-c2cccc(Cl)c2)s1,9%,46%,-5%,93% (active),inactive,inactive,inactive,inactive
CC(C)(C)c1ccc(CN2CCC(CNC(=O)c3cc(-c4ccccc4)nc4ccccc34)CC2)cc1,36%,33%,-1%,89% (active),inactive,inactive,inactive,inactive
CS(=O)(=O)CCNCc1nc(-c2ccc3ncnc(Nc4ccc(OCc5ccccc5)c(Cl)c4)c3c2)cs1,55% (active),13%,2%,99% (active),inactive,inactive,inactive,inactive
O=C(/C=C/c1ccccc1F)NC1CCC(CCN2CCc3ccc(-c4cccnc4)cc3CC2)CC1 (configuration not stated),5%,34%,-4%,92% (active),inactive,inactive,inactive,inactive
CCCCOC(=O)c1ccc(Nc2cc(C)nc3ccc(OC)cc23)cc1,96% (active),4%,-5%,100% (active),inactive,inactive,inactive,inactive
